HPGD inh: inhibitors of human 15-hydroxyprostaglandin dehydrogenase (HPGD). P15428. purified HPGD, NADH fluorescence kinetic, PGE2 substrate. Potency, µM, inactives show at the top dose activity change, negative = inhibition, hits mostly inhibitors. 150,000 compounds, 4.3% hits; active = well fitted inhibition curve with a large enough effect, not every such curve was filed as active; inconclusive = small, poorly fitted or top-dose-only effect, or another doubt; inactive = no such curve, though single readings can be large or run the other way
Target sequence (P15428 whole entry, looked up): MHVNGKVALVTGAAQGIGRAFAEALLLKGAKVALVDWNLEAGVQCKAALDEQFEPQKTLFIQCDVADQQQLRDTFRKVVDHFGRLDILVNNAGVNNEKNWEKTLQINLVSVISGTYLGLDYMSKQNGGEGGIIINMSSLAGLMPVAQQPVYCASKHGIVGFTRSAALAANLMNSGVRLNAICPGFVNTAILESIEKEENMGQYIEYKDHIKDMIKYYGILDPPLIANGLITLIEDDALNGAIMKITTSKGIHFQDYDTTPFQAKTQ
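20 nM HPGD preincubated 15 min at room temperature with compound in 50 mM Tris-HCl pH 8, 0.01% Tween 20. Started with 1 mM NAD+ and 30 uM prostaglandin E2; NADH fluorescence (360/450 nm) read 5 times over 30-s intervals, last minus first.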
Tau fluor cs: counter-screen for tau fibril formation inhibitors | Potency, µM (doses to about 57.7 µM), for inactives: at the top dose activity change, negative = decrease | tau K18 P301L Alexa594 fluorescence, heparin fibrillization | 280,000 compounds, 0.93% hits; also: nearly all actives have a fitted effect of over 55% in size
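Human tau K18 P301L (15 uM unlabeled, 0.24 uM Alexa 594-labeled) in 100 mM sodium acetate pH 7 with 20 uM heparin, 6 hr at 37 C. ThT 30 uM added, 1 hr ambient; Alexa 594 FP and total fluorescence read at 555/632 nm.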
NPSR antagonist: blocks cAMP signaling of the human neuropeptide S receptor; Q6W5P4; CHO-NPSR cells, cAMP TR-FRET, antagonist mode; Potency, µM (series often up to 38.3 µM), inactives show top-dose activity change, negative = inhibition, usual class: inhibitors; 220,000 compounds, 1% hits; AID 1461; also: nearly all actives have a fitted effect of over 50% in size
ALDH1A1 inh: inhibitors of human aldehyde dehydrogenase 1A1. P00352. Purified ALDH1A1, NADH fluorescence, propionaldehyde substrate. Potency, µM (highest dose often 75.3 µM), for the others: at the highest dose activity, negative = inhibition, hits mostly inhibitors. 220,000 compounds, 7.3% hits. AID 1030; active = well fitted inhibition curve with a large enough effect, not every such curve was filed as active; inconclusive = small, poorly fitted or top-dose-only effect, or another doubt; inactive = no such curve, though single readings can be large or run the other way;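 also: plate controls were no enzyme wells and a reference inhibitor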
Tau fibril FP: tau fibrillization inhibition (FP); Potency, µM (top dose mostly 57.7 µM), for inactives: at the top dose activity, negative = inhibition, actives largely listed as inhibitors; AID 1468; 280,000 compounds, 0.39% hits; K18 P301L tau heparin fibrillization, Alexa594 FP, 6 h; P10636; also: nearly all actives have a fitted effect of over 55% in size
Target sequence (P10636 561-689 P618L limits assumed): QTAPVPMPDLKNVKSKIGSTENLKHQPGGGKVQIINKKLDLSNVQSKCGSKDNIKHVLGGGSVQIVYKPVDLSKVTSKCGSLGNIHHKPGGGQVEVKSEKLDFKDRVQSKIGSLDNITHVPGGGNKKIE
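Human K18 P301L fragment (15 uM unlabeled plus 0.24 uM Alexa 594-labeled) in 100 mM sodium acetate pH 7 with compound, aggregation induced by 20 uM heparin for 6 hr at 37 C. ThT (30 uM) added for 1 hr, then Alexa 594 FP read.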
Tau fibril ThT: inhibitors of human tau fibril formation, thioflavin T binding; 270,000 compounds, 2.1% hits; recombinant tau K18 P301L, heparin-induced fibrillization, ThT fluorescence; P10636; Potency, µM (highest dose often 57.4 µM), for inactives: top-dose activity, negative = inhibition, hits mostly inhibitors; also: nearly all actives have a fitted effect of over 55% in size
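ThT emission at 510 nm, taken 1 hr after adding 30 uM dye, quantifies aggregates formed when 20 uM heparin acts on human tau K18 P301L for 6 hr at 37 C.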
Active calls of the source: *; ? = inconclusive; / = no result shown; ! = not active in a repeat; [ ] = another dose, or the depositor's remark. An excerpt weighted towards active compounds, which were near 9.5% of everything screened. Unless noted, calls follow the shape of the dose curve; as a rule, active = well fitted curve in the direction sought with a large enough effect; inconclusive = small, poorly fitted or top-dose-only effect, or another doubt; inactive = no such curve, though single readings can be large; an effect the other way counts as inactive or inconclusive. Unless noted, % is scaled to controls: 0 for no effect and ±100 for the full control effect; potency is read from the fitted curve at half-maximal effect.

SMILES	HPGD inh	Tau fluor cs	NPSR antagonist	ALDH1A1 inh	Tau fibril FP	Tau fibril ThT
Cc1ccc(S(=O)(=O)NCCCOC(=O)Nc2ccncc2)cc1	-6%	-7%	6%[46.1 µM]	16µM*	6%	-16%
Cc1noc(NS(=O)(=O)c2ccc(NC(=O)CSc3ncccn3)cc2)c1C	-6%	-8%	11%[46.1 µM]	20µM*	-5%	-7%
CC(C)(Oc1ccc(Cl)cc1)C(=O)Nc1nnc2n1CCS2	/	4%	/	/	1%	3%
CC(C)Cn1c2ccccc2c2cc(C(=O)O)ccc21	-11%	-8%	6%[46.1 µM]	-4%	4%	-18%
N#CCCN(C(=S)NC(=O)c1ccco1)c1ccccc1F	/	5%	19%	7.9µM*	-8%	-3%
O=C(Nc1ccc(F)cc1F)c1ccc2c(O)c(S(=O)(=O)c3ccc(Cl)cc3)c(=O)[nH]c2c1	/	7%	/	/	1%	11%
Cc1nn(-c2nc(-c3ccc(F)cc3)cc(C(F)(F)F)n2)c(C)c1Br	/	-21%	/	/	-2%	?
Cc1ccc(Nc2nc3c(s2)CCC3)c(C)c1	-12%	-9%	-3%[46.1 µM]	?	-5%	?
S=c1[nH]nc(-c2ccccc2Cl)n1CC1CCCO1 (stereo unspecified)	-27%	6%	-26%[46.1 µM]	14µM*	-1%	11%
CCn1nc(C)c(/C=N/NC(=O)c2ccc3c(c2)c(C)c(C)n3Cc2ccccc2)c1C	-25%	-27%	-14%[46.1 µM]	?	8%	?
O=C(CSc1nc2ccccc2[nH]1)N=Nc1c(O)[nH]c2ccccc12	?	?	-19%	-13%	-13%	14µM*
N#CC1=C(SCC(=O)Nc2ccccc2)NC(=O)CC1c1ccc(O)cc1 (stereo unspecified)	-2%	-18%	-9%[46.1 µM]	?	0%	-18%
O=C(Nc1ccc(Nc2ccc3c(c2)C(=O)c2ccccc2C3=O)c2c1C(=O)c1ccccc1C2=O)c1ccccc1	-13%	/	/	-5%[13.5 µM]	/	/
N#CCSc1ccsc1C(=O)Nc1ccc(F)cc1	32µM*	-14%	19%[46.1 µM]	7.1µM*	-7%	-2%
COc1ccc(/C=C/C(=O)NCCNC(=O)c2ccccc2)cc1OC	/	0%	2%	?	-3%	-11%
CC1=CC(=O)NS(=O)(=O)O1	-7%	/	/	7%	/	/
CCCC(=O)N1CCN(c2ccc([N+](=O)[O-])c(NC(C)c3ccccc3)c2)CC1 (stereo unspecified)	-27%	-19%	?	?	7%	14µM*
CN(C)/C=N/c1sc2c(c1C#N)CCCC2	/	-14%	2%	2µM*	-1%	?
Cc1ccc(CNc2oc(-c3ccco3)nc2S(=O)(=O)c2ccccc2)cc1	-25%	-16%	-21%[46.1 µM]	28µM*	1%	-7%
CC(C)Oc1cccc(C(=O)C2CCCN(Cc3cccn3-c3ccccn3)C2)c1 (stereo unspecified)	/	-2%	-22%	4%	-5%	?
COc1cccc(NC(=O)Cn2c(=O)n(CCCC(=O)NCc3ccc4c(c3)OCO4)c(=O)c3ccccc32)c1	/	-24%	/	/	?	?
O=C1CSc2ccc(C(=O)NCCC3=CCCCC3)cc2N1	-6%	0%	-11%[46.1 µM]	7%	4%	-4%
Cc1cccc(N=C2NC(=O)/C(=C/C=C/c3ccco3)S2)c1	-24%	-28%	-33%	?	-9%	5µM*
O=C1COc2ccc(C(=O)CCl)cc2N1	/	-10%	11%	0.11µM*	-6%	?
N#CC1=C(N)C2=C(N3CCCCC3)CCCC2C1(C#N)C#N (stereo unspecified)	-1%	?	-19%[46.1 µM]	?	?	32µM*
SMILES	HPGD inh	Tau fluor cs	NPSR antagonist	ALDH1A1 inh	Tau fibril FP	Tau fibril ThT
COc1cccc(NC(=O)CSc2nc3c(oc4ccccc43)c(=O)[nH]2)c1	16µM*	-4%	-16%	-7%	0%	-1%
Cc1ccc(/C=N/NC(=O)Cc2cccn2C)s1	7.1µM*	11%	7%	3%	7%	13%
COc1ccc(NC(=S)Nc2ccc(OCc3ccccc3)cc2)cc1OC	-15%	25µM*[quencher]	-20%	18µM*	18%	?
O=C(Nc1ccc2[nH]c(=S)sc2c1)Nc1ccccc1F	/	11µM*[quencher]	23%	1µM*	-6%	11µM*
Cc1ccc(S(=O)(=O)N2CCCCC2)cc1NC(=O)c1ccc2c(=O)n3c(nc2c1)CCCCC3	-19%	-11%	8%	14µM*	1%	-3%
CCOc1ccc(NC(=O)Nc2c[nH]c(=O)[nH]c2=O)cc1	/	-22%	/	/	6%	?
CC(C)CC(=O)Nc1nnc(S(=O)(=O)N(C)Cc2ccc(Cl)cc2)s1	/	0%	/	/	-6%	1%
CN1CCN(c2ccc(C(=O)c3ccc(F)cc3)cc2)CC1	-10%	-3%	-11%[46.1 µM]	-14%	6%	1%
Cc1ccccc1Nc1ncnc(N)n1	/	-3%	7%	13%	0%	-2%
O=C(Cc1ccccc1)NNC(=S)Nc1ccc(Cl)cc1	-7%	-8%	-2%	25µM*	-1%	-4%
CCSC1=C(C#N)C(c2ccccc2Cl)C(C(=O)c2cccs2)C(O)(C(F)(F)F)N1 (stereo unspecified)	-14%	-1%	-24%[46.1 µM]	11µM*	4%	-10%
COc1cc(C2C3=C(Nc4nc(N)[nH]c(=O)c42)c2ccccc2C3=O)ccc1O (stereo unspecified)	/	-27%	0%	/	13%	11µM*
CCCCNC(=O)c1onc(CSc2ccc(C(C)C)cc2)c1C(=O)O	10µM*	1%	-13%[46.1 µM]	1%	3%	-2%
C=CCNC(=O)c1onc(CSc2cccc(OC)c2)c1C(=O)O	-13%	1%	-2%[46.1 µM]	-1%	0%	-2%
COc1ccccc1NC(=O)c1ccc(NC(=O)CN2C(=O)CN(C)C2=O)cc1	/	-12%	9%	?	-7%	?
Cc1ccc2c(c1)cc1c(=O)n(CC(=O)NC(C)CCc3ccccc3)nc(C)n12 (stereo unspecified)	/	-4%	/	/	-5%	1%
Cn1c(=Nc2ccc(N3CCOCC3)cc2)ccc2ccccc21	-9%	-5%	4%[46.1 µM]	7%	-5%	-15%
O=C(NCc1ccccn1)c1ccc2ccccc2n1	-17%	-2%	14%	-6%	1%	-3%

Screens: PubChem BioAssay, National Center for Advancing Translational Sciences (NCATS)
